Reference: PubChem BioAssay (Tox21)
Several values for one entry are separate records, joined by “and”; a condition that tells them apart may be missing. Equal values may be shown once. Values without a mark were called inactive. Calls come from the whole dose curve.

assay: qHTS assay to identify small molecule agonists of the estrogen related receptor (ERR) signaling pathway from Tox21 library (AID 1224849); conditions: ERR reporter cell line, ONE-Glo luciferase, 18 h; at 92.4 µM (top of the series) unless noted; note: nearly all actives have a fitted effect of over 15% in size
From the text: National Center for Advancing Translational Sciences [NCATS]
NIH Chemical Genomics Center [NCGC]
U.S. Environmental Protection Agency [EPA]
National Institutes of Environmental Health Sciences [NIEHS]
National Toxicology Program [NTP]
Estrogen related receptors (ERRs), the first orphan nuclear receptors discovered, play an important role in the control of cellular energy metabolism. ERRs are required for high-energy production in response to the environmental challenges. ERR-alpha was also identified as an adverse marker for breast cancer progression; ERR-alpha-positive tumors have a poor prognosis. To screen and to identify environmental compounds that perturb the ERR signaling pathways could provide valuable information for potential therapeutic or preventive measures in the treatment of metabolic disease. For identifying ERR agonists, ERR cell line (provided by NTP) has been used to screen Tox21 10K library.
The ERR cells were dispensed at 2,000 cells/5 ul/well in 1536-well white plates using a Multidrop dispenser. After the assay plates were incubated at a 37 C/5% CO2 incubator for 6 hours, 23 nL of compounds dissolved in DMSO, positive and negative controls or DMSO only was transferred to the assay plate by a pin tool. The plates were incubated at 37 C for 18 hours. 4 ul/well of One-Glo reagent was added into the assay plates using a Flying Reagent Dispenser. After 30-minute incubation at room temperature, the luminescence intensity in the plates was measured using a ViewLux plate reader.
% is set by controls: 0 for no effect and ±100 for the full control effect.

SMILES | activity change, positive = activation
COc1cccc([C@@]2(O)CCCC[C@@H]2CN(C)C)c1 | 1.87% [at 42.5 µM]
CC(C)(C)NC[C@H](O)c1ccc(O)cc1Cl | 0.107% [at 42.5 µM]
Cc1ccc(S(=O)(=O)N[C@@H](CCCCN)C(=O)CCl)cc1 | 0.318% [at 42.5 µM]
[P]#[In] | 3.59%
CCOC(=O)N(C)N=O | -2.98%
CNC(=O)Oc1ccccc1C(C)C | 1.9%
CCCN1CCC[C@@H]2Cc3nc(N)ncc3C[C@H]21 | 3.55% [at 42.5 µM]
O=C(Cl)c1ccccc1 | 7.58%
O=C1C2CC=CCC2C(=O)N1SC(Cl)(Cl)Cl (stereo not given) | -8.8% and -75.3%
CCOC(=O)C(SP(=S)(OC)OC)c1ccccc1 (stereo not given) | -11.8%
CS(=O)(=O)c1ccc(C(=O)C2C(=O)CCCC2=O)c(Cl)c1COCC(F)(F)F | -5.95%
O=c1[nH]oc2c1CCNC2 | 0.599% [at 42.5 µM]
C=CC(=O)OCCN(C)C | 3.26%
CC(C)[N+](C)(CCC(C(N)=O)(c1ccccc1)c1ccccc1)C(C)C | 4.04% [at 42.5 µM]
COc1ccc(C=O)cc1O | 2.88%
O=C(Cl)/C=C/C(=O)Cl | -12%
CCN(CC)C1CCCCC1 | 0.2%
Cn1c(CCCC(=O)O)nc2cc(N(CCCl)CCCl)ccc21 | -8.11% [at 42.5 µM]
COc1cccc(C=O)c1 | 0.51%
c1ccc2c(c1)CCNC2 | -19.6%

SMILES | activity change, positive = activation
CC(C)(N)Cc1ccccc1Cl | -8.42% [at 42.5 µM]
COC[C@@H](NC(C)=O)C(=O)NCc1ccccc1 | 4.5% [at 42.5 µM]
CCCCS(=O)(=O)Cl | -4.82%
O=C(CCl)NCO | 7.02%
C[C@H](CN1CCOCC1)C(C(=O)N1CCCC1)(c1ccccc1)c1ccccc1 | -33.1%
OP(O)c1ccccc1 | 1.75%
CCN[C@@H](C)Cc1ccccc1 | 9.72%
CC[C@@H](CO)NC(=O)[C@@H]1C=C2c3cccc4[nH]cc(c34)C[C@H]2N(C)C1 | -0.565% [at 42.5 µM]
CC[C@@H](CO)NC(=O)[C@@H]1C=C2c3cccc4c3c(cn4C)C[C@H]2N(C)C1 | 0.637% [at 42.5 µM]
Oc1ccc(Cc2ccc(O)cc2)cc1 | 5.91%
O=S1(=O)OCCO1 | 5.54%
CCC(C)(C#N)N=NC(C)(C#N)CC (stereo not given) | 3.15%
CC(=O)CN(CC(C)=O)N=O | -3.56%
NC(=O)CS(=O)C(c1ccccc1)c1ccccc1 (stereo not given) | 9.38% [at 42.5 µM]
O=c1[nH]c2ccccc2o1 | -3.64%
CN=CNc1ccc(C)cc1C | 1.36%
C=CCN1CC[C@]23CCCC[C@H]2[C@H]1Cc1ccc(O)cc13 | 5.12% [at 42.5 µM]
CC(Cc1ccccc1)NCCn1cnc2c1c(=O)n(C)c(=O)n2C (stereo not given) | -15.8%
COc1ccccc1OC | 2.11%
CCCC[N+](=O)[O-] | -0.684%
